# Measurements published in ChEMBL document CHEMBL3988442, “University of Dundee, Small-Polar-MMV Screening Library” (2021).
# Screen size: about 38,000 compounds; about 1,200 (3.2%) showed an effect of 50% or more. The median lay at about -58%. The sample holds strong results, similar compounds and a random draw of the others, so the mix is not that of the screen.
# System: Plasmodium falciparum
# Assay: Calibr Malaria Delayed Death Assay SOP
# Assay type: functional, organism-based
# Parameters: scale not given: in the data most compounds retested in dose-response had high values
# Conditions: concentration 4.99e-06 (unit not given; other assays of the set use mol/L)
row,Structure (SMILES),Percent Effect [%]
1,O=C(NCc1ccco1)[C@H]1C[C@H]2OCC[C@H]2N(C(=O)c2ccnnc2)C1,-30.68
2,Cc1nn(Cn2ccc(C(=O)N3CCOCC3)n2)c(C)c1Cl,-94.44
3,O=C(CCN1CCCC(CO)(CC2CC2)C1)NCc1cccc(Cl)c1 (stereo unspecified),79.46
4,CC(NCc1ccccn1)c1cc2c(cc1Br)OCCO2 (stereo unspecified),22.3
5,CCCN(CCC)C(=O)CN(C)Cc1cnc(C)s1,-123.6
6,OC1=C2C(=Nc3n[nH]c(O)c3C2c2ccccc2Cl)CCC1 (stereo unspecified),-169.8
7,CC(=O)NC1CCN(c2nc(N)nc3c2CCCC3)C1 (stereo unspecified),-119.8
8,CCC(CNS(C)(=O)=O)Oc1ccccc1C (stereo unspecified),-141.4
9,CN(Cc1cccnc1)Cc1cn2c(n1)CN(C1CCOC1)CC2.O=C(O)C(F)(F)F.O=C(O)C(F)(F)F.O=C(O)C(F)(F)F (stereo unspecified),-34.3
10,COCCN1CCCC(c2nccnc2Nc2nc(C)cs2)C1 (stereo unspecified),-10.08
11,Cc1ccc2[nH]c(CN3CC[C@@H](N4CCN(C)CC4)[C@H](O)C3)c(C)c2c1,-45.01
12,CN(Cc1cccnc1)[C@@H]1CN(c2ncc(F)cn2)[C@@H]2CCCO[C@H]12,-11.41
13,Cc1nc(CN2CCC3(CC2)C(=O)N(C)CCN3C)cs1.O=C(O)C(F)(F)F.O=C(O)C(F)(F)F.O=C(O)C(F)(F)F,-106.3
14,COc1ccc(F)cc1CN1CCCC1Cn1nc(C)nc1C (stereo unspecified),-22.72
15,COCCO[C@H]1CCN(Cc2cccnc2)[C@H]1Cc1cccnc1.O=C(O)C(F)(F)F.O=C(O)C(F)(F)F.O=C(O)C(F)(F)F,3.1
16,O=C(O)C(F)(F)F.O=S(=O)(C1CC1)N1C[C@H]2CCC[C@@]2(COCc2ccccn2)C1,2.137
17,CCc1[nH]c2ccc(CNC(=O)c3cnc(N)nc3C)cc2c1C,-136.6
18,Cc1n[nH]c(C)c1-c1cc(-c2ccc[nH]2)nc(N)c1C#N,-191.7
19,COc1cccc(CC(=O)N2CC[C@@H]3CN(C)S(=O)(=O)[C@@H]3CC2)c1,-25.41
20,COCCC(=O)N1CCC2(CCN(Cc3ccc(C)cc3)CC2)C1.O=C(O)C(F)(F)F,-50.1
21,NC(=O)C1CCN(c2ncccc2C(=O)N2CCc3ccccc32)C1 (stereo unspecified),-5.535
22,Cc1cnn(CCNCc2ccc(F)cc2Cl)c1,-82.03

row,Structure (SMILES),Percent Effect [%]
1,CCN1C[C@H]2[C@@H](C1)N(S(=O)(=O)c1ccccc1)CC[C@H]2OC.O=C(O)C(F)(F)F,60.81
2,CCCn1ncc(C(=O)N2CCN(C3CCCC3)CC2)c1C,-11.79
3,O=C(C1CNCCO1)N1CCC(c2cc(N3CCCC3)ncn2)CC1 (stereo unspecified),-72.24
4,CCn1nc(C)c2ccn(CC(=O)NC(C)C)c(=O)c21,-79.05
5,CCC1CN(CC(=O)NCCN2CCCCCC2)c2ccccc2S1 (stereo unspecified),72.72
6,NC(=O)Cn1ccnc1C1CCCN(Cc2ccccc2OC(F)F)C1 (stereo unspecified),-1.798
7,COCC(=O)N1CCC2(CC1)CN(c1ccccn1)CCO2.O=C(O)C(F)(F)F,-99.25
8,CC(NCc1cccc(COC2CCCC2)c1)c1cnn(C)c1 (stereo unspecified),19.99
9,Clc1snnc1CN1CCN(c2nccs2)CC1,-49.26
10,O=C(NCc1cccnc1)C1=NN(c2ccccc2)C(=O)CN1,39.33
11,N[C@H]1CN(Cc2cnc(N3CCCC3)nc2)C[C@@H]1C1CC1,-9.289
12,Cc1cccc2[nH]c(-c3cn(C4CCNCC4)nn3)nc12,72.76
13,COCC(=O)NC1CC2(CCN(CCF)CC2)Oc2ccccc21.O=C(O)C(F)(F)F (stereo unspecified),-129.2
14,Cc1cccc(CN2CC3(CCN(Cc4ccco4)CC3)OCC2=O)n1.O=C(O)C(F)(F)F.O=C(O)C(F)(F)F,-46.8
15,CC[C@H]1CN(C(=O)CCn2c(C)cccc2=O)CC[C@@]1(C)O,-150.9
16,CSc1ccc(CNC2CCN(CCc3ccncc3)CC2)cc1,92.6
17,CCN1CCC(CNCc2cc(C)ccc2OC)C1 (stereo unspecified),82.22
18,CCc1cnc(CN(C(C)=O)C2CCN(CCc3ccccn3)C2)o1 (stereo unspecified),-120.8
19,COc1ccccc1C1(CNCc2cccc(O)c2)CCOCC1,82.33
20,O=S(=O)(NCC1(c2cccs2)CCOCC1)c1ccc2c(c1)OCCO2,-63.38
21,CCC(=O)NCC(=O)NC(Cc1ccccc1)c1sccc1C (stereo unspecified),84.56
22,CCC(=O)N1CCC2(COCc3cnc(N4CCOCC4)nc32)C1 (stereo unspecified),-52.14

row,Structure (SMILES),Percent Effect [%]
1,Cc1ccc(CNC(C)c2nnc3n2CCCC3)o1 (stereo unspecified),-20.3
2,Cc1ccccc1C1(CN)CCCCC1,91.14
3,c1cc(CNCC2CNc3ccnn3C2)cc(N2CCOCC2)n1 (stereo unspecified),-156.8
4,CCc1nc(CN(C)C2CCN(CCCOc3ccccc3)C2)no1 (stereo unspecified),-2.481
5,Cn1nc(-c2ccccc2)c(Cl)c1C(=O)O,13.43
6,O[C@@H]1CN(CC2=Cc3cc(Cl)ccc3OC2)CC[C@H]1N1CCCCCC1,-10.35
7,CCc1[nH]c2c(CNc3nc(C)cc(NC)n3)cc(C)cc2c1C,88.9
8,CC(CNS(=O)(=O)c1cccc(Cl)c1)N1CCN(C)CC1 (stereo unspecified),77.12
9,O=C(NC1CC2(CCN(CCO)CC2)c2ccccc21)c1ccno1.O=C(O)C(F)(F)F (stereo unspecified),-16.34
10,CCOc1cc(CN(C)CCCO)ccc1OC(F)F,-85.19
11,O=C(NCCN1CCCCC1)c1nc2ccccc2c(=O)[nH]1,-48.08
12,CN1CCOC(CNCc2cccc(OCC(F)(F)F)c2)C1 (stereo unspecified),11.83
13,O=C(Nc1nc2c(s1)CN(S(=O)(=O)C1CC1)CC2)c1ccsc1,-79.83
14,Cc1ccc(F)c(S(=O)(=O)NCCc2nnc[nH]2)c1,-33.36
15,Cc1ccccc1CN1CCC(CNC(=O)Cn2cncn2)CC1,1.836
16,Cc1nc(C)c(CC(=O)N2C[C@H]3CC[C@@H]2CN(c2cnccn2)C3)s1,-79.94
17,O=C(CCc1ccccc1)NCC1CCN(Cc2ccsc2)CC1,18.12
18,CCCN(C)CC1CCN(c2ccc(Br)c(C)n2)C1 (stereo unspecified),72.9
19,Cc1cc(CN2CCC(C3CCN(Cc4cccnc4)CC3)C2)[nH]n1 (stereo unspecified),8.003
20,Cn1cncc1CNC1CC2(CCN(CC3CC3)CC2)c2ccccc21.O=C(O)C(F)(F)F.O=C(O)C(F)(F)F (stereo unspecified),-88.17
21,O=C(CCn1cccc1)N1CCc2[nH]nc(COc3ccccc3)c2C1,-21.18
22,CCOc1ccc2nc(CN3CCC(CNC(C)=O)C3)ccc2c1 (stereo unspecified),36.59
